Laboratory results: PubChem BioAssay AID1476 (National Center for Advancing Translational Sciences (NCATS), 2009)
The campaign covered roughly 200,000 compounds. About 4,500 (2.2%) were called active. About 12% were inconclusive and are not listed. The list comes from a sample in which actives are over-represented; it also holds similar structures and randomly drawn compounds. A structure can be active in one record and inactive in another. Values without a mark were called inactive. The call rests on the fitted dose curve; in most records, active means well fitted inhibition curve with a large enough effect; inconclusive means small, poorly fitted or top-dose-only effect, or effect the other way; inactive means flat fitted curve, though single readings scatter.

Molecular target: Cruzipain (Trypanosoma cruzi) (UniProt P25779)
Sequence (P25779 123-467 limits assumed): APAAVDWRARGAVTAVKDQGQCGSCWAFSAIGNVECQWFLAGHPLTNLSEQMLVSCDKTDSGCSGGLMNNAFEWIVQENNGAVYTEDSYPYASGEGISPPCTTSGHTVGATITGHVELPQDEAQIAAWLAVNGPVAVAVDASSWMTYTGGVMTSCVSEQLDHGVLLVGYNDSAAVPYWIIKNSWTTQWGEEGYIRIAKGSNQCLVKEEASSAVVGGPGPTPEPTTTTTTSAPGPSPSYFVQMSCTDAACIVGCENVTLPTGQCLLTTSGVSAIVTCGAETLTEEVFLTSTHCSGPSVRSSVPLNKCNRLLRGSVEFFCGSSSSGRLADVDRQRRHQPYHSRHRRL
Experiment: qHTS Assay for Promiscuous and Specific Inhibitors of Cruzain (without detergent); further: nearly all actives have a fitted effect of over 40% in size;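 on max response, negative = inhibition: plate controls were enzyme without inhibitor for no effect and buffer without enzyme for full effect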
Conditions: purified cruzain, Z-FR-AMC fluorescence, no detergent
Summary of the method: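 Purified cruzain at 1.5 nM, pre-incubated 15 min with compound at room temperature in 100 mM sodium acetate pH 5.5, 5 mM DTT, 0.00005% Triton X-100. Reaction started with 2 uM Z-FR-AMC; AMC fluorescence increase over 60 s gives rate.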
Potency means the concentration at half of the fitted maximal effect.

SMILES | max response, negative = inhibition [%] | Potency
CCCC1=Nc2cc(C(=O)NCc3ccco3)ccc2Sc2ccccc21 | -12.6 | 
O=C(CCCN1C(=O)/C(=C/c2ccco2)SC1=S)Nc1ccccc1 | -9.58 | 
Cc1ccc(C)c(N2CCN(S(=O)(=O)c3ccc4c(c3)C(C(C)C)C(=O)N4)CC2)c1 (configuration not stated) | -9.68 | 
CCOC(=O)c1cccc(NS(=O)(=O)c2cn(C)c(C)n2)c1 | 6.22 | 
Cc1cc(C)cc(NC(=O)CCCc2nc(-c3ccccc3Cl)no2)c1 | -8.67 | 
Cc1nc2cnc(Nc3ccccc3)nc2n(Cc2ccc(F)cc2)c1=O | -10.9 | 
Cc1ccc(-n2c(/C=C/c3cccc(C(F)(F)F)c3)nc3ccccc3c2=O)cc1 | -0.135 | 
CCCc1nnc(NC(=O)c2cccs2)s1 | 0.875 | 
Nc1ncc(S(=O)(=O)Nc2ccc(OC(F)(F)F)cc2)cn1 | -3.7 | 
COc1ccc(Cc2nnc(NS(=O)(=O)Cc3ccccc3)s2)cc1 | -1.39 | 
Cc1cc2[nH]ncc2cc1NC(=S)NC(=O)c1ccccc1 | 0.868 | 
O=C1OC(/C=C/c2ccccc2)=NC/1=C/c1ccco1 |  | 3.16 µM (active)
COc1ccccc1N1CCN(C(=O)c2cc(-c3ccc(Br)cc3)on2)CC1 | 16.1 | 
CCOc1ccc(NC(=O)CSc2ncnc3c2sc2ccccc23)cc1 | -8.47 | 25.1 µM (active)
COc1ccc(OC)c(C2C3=C(N=c4s/c(=C\c5cccc(O)c5)c(=O)n42)c2ccccc2CC3)c1 (configuration not stated) |  | 3.16 µM (active)
Cc1noc(C)c1S(=O)(=O)N(CC(=O)Nc1ccc2c(c1)OCCO2)c1ccc(C(C)C)cc1 | 0.199 | 
CC1Cc2ccccc2N1C(=O)CSc1nc2ccccc2o1 (configuration not stated) | -7.1 | 
CCCCCC(=O)Nc1ccc(C(=O)N/N=C/c2ccc([N+](=O)[O-])cc2)cc1 | -23.1 | 
CCCSc1ncc(Cl)c(C(=O)Nc2c(C(=O)Nc3ccccc3)oc3ccccc23)n1 | -6.15 | 
CC(C)c1ccc(Nc2nnc(SCC(=O)c3nnc(-c4ccccc4)o3)s2)cc1 |  | 12.6 µM (active)
Cc1ccc(N2CCN(C(=O)CCc3c(C)nc4c(c3C)c(=O)n(C)c(=O)n4C)CC2)c(C)c1 | 6.51 | 
COc1cccc(C(=O)Nc2ccc3oc(-c4ccc5ccccc5c4)nc3c2)c1 |  | 12.6 µM (active)

SMILES | max response, negative = inhibition [%] | Potency
CCOC(=O)c1sc(=S)n2c1[nH]c(=O)c1ccc(C(=O)OC)cc12 |  | 25.1 µM (active)
Cc1ccc(N2C(=O)C(Cc3ccccc3)NC2=S)cc1 (configuration not stated) | -8.99 | 
Cc1ccc(NC(=O)CSc2nc3ccccc3c3nc(CCn4cncc4C)nn23)cc1F | 6.2 | 
COc1cccc(Cn2c(SCc3ccc(C(=O)N4CCC(C)CC4)cc3)nc3ccncc32)c1 | 6.55 | 
COc1ccc(S(=O)(=O)Nc2ccc3c(c2)OCO3)cc1Cl |  | 15.8 µM (active)
O=C(NCc1ccccc1)c1ccc2c(c1)nc1n2CCCCC1 | -10.7 | 
CCOc1ccccc1Nc1nnc(SCc2ccc(C(=O)OC)o2)s1 | 2.33 | 
CC(=O)c1cccc(NC(=O)CSc2nc3c(c(=O)[nH]2)CCC3)c1 | -3.06 | 
Cc1nn(Cc2ccc(F)cc2)c(C)c1NC(=O)c1cc(CC(C)C)on1 | 2.49 | 
COc1ccc(-c2cccc(NS(=O)(=O)c3cc(C)c(OC)c(C)c3C)c2)nn1 | -5.81 | 
O=C(O)c1ccc(Cn2c(SCc3ccc(F)cc3)nc3ccncc32)cc1 | 2.53 | 
CCCCCN1CC(O)=C(c2ccccc2)C1=N | -0.607 | 
CCOC(=O)c1cc2c(=O)n3ccccc3nc2n(Cc2ccco2)c1=NC(=O)c1ccc(F)cc1 | -18.9 | 
COc1ccc(NC(=O)CNC(=O)Cn2ccc3ccccc3c2=O)c(OC)c1 | 10.4 | 
Cc1cnc(NC(=O)CSc2nnc(-c3ccc(Cl)cc3Cl)n2N)s1 | -2.62 | 
O=C(NCCc1ccccc1)c1ccc2c(c1)N(Cc1ccc(F)cc1)C(=O)c1ccccc1S2(=O)=O | 2.91 | 
CCOC(=O)c1c(NC(=O)/C=C/c2ccco2)sc(C)c1C | -4.04 | 
O=C(NCCCc1ccccc1)c1ccc2c(c1)sc1nc(-c3ccc(F)cc3)cn12 | 4.05 | 
CCCCN(C)CCC(=O)Nc1ccc(Cl)cc1 | -0.803 | 
CC(C)NC(=O)CSc1nnc(COc2ccccc2Cl)o1 | -5.33 | 
Cc1ccccc1NC(=O)Cn1c(=O)n(CC2CCC(C(=O)NCCc3ccccc3)CC2)c(=O)c2ccccc21 (configuration not stated) | 3.54 | 
COc1ccc(CCNC(=O)CN2CCC(n3nnc4cc(F)ccc43)CC2)cc1OC | 14.7 | 

SMILES | max response, negative = inhibition [%] | Potency
O=C(Nc1ccc2nc(SCC(=O)N3CCCc4ccccc43)sc2c1)c1ccc(Cl)cc1 |  | 10 µM (active)
O=C1OCCN1C(=O)[C@H]1[C@H](c2ccc(Cl)cc2)C(c2cccc(Cl)c2)=NN1c1ccc(Br)cc1 |  | 8.91 µM (active)
COc1ccccc1/C=C/C1=NC(=C\N(C)C)/C(=O)O1 | -2 | 
CNC(=S)NNC(=O)c1sccc1OCc1ccccc1 | -0.842 | 
Clc1ccc(-c2nnc(SCc3nc4ccccc4s3)o2)cc1 | -6.5 | 
CCc1ccc(CN(Cc2ccco2)C(=O)COc2ccc(Cl)c(C)c2)cc1 | -28.4 | 
COc1ccc(CNC(=O)CCc2c(C)nn(-c3ccc(N4CCCC4)nn3)c2C)cc1 | 3.65 | 
COc1ccc(NC(=O)c2ccc3oc(=O)c(S(=O)(=O)c4ccc(F)cc4)cc3c2)c(OC)c1 | -3.78 | 
CCOC(=O)C1CCN(c2ncnc3c2c(-c2ccccc2)cn3-c2cccc(C)c2)CC1 | 9.85 | 
O=S(=O)(c1ccc(Cl)cc1)c1nnn2c1nc(NC1CCCC1)c1sccc12 | 1.8 | 
Cn1c(=O)c2c(SCC(=O)N3CCc4ccccc43)nc(-c3ccc(Cl)cc3)nc2n(C)c1=O | 16.5 | 
Cc1ccc(C2C=C(c3ccc(Cl)cc3)Nc3nc(NC(=O)CCC(=O)O)nn32)cc1 (configuration not stated) | -6.04 | 
O=C(NCC12CC3CC(CC(C3)C1)C2)c1cc2nc(-c3ccccc3)cc(C(F)(F)F)n2n1 | -1.29 | 
CCOC(=O)c1c(NC(=S)NC(=O)c2ccco2)sc2c1CCCC2 |  | 12.6 µM (active)
CN(c1ccc(C(=O)NCc2ccccn2)cc1)S(C)(=O)=O | -4.77 | 
COc1cc(NS(=O)(=O)c2ccc3c(c2)OCC(C(=O)N2CCCC2)O3)cc(OC)c1 (configuration not stated) | 1.72 | 
Cc1ccc2onc(CC(=O)N3CCN(c4ccc(Cl)cc4)CC3)c2c1 | 7.92 | 
Cc1ccc(S(=O)(=O)n2nc(C)c(S(=O)(=O)N3CCCCCC3)c2C)cc1 | -10.4 | 
Cc1ccc(C)c(S(=O)(=O)c2nnn3c2nc(N2CCOCC2)c2sccc23)c1 | 0.86 | 
O=c1cc(CO)oc(CN2CCC(Cc3ccccc3)CC2)c1O | -8.62 | 
CN1CCN(c2ccc(S(=O)(=O)Nc3ccccc3)cc2[N+](=O)[O-])CC1 | -3.45 | 
O=C(CN(c1ccc2c(c1)OCCO2)S(=O)(=O)c1ccccc1)Nc1ccc2c(c1)OCO2 |  | 12.6 µM (active)

SMILES | max response, negative = inhibition [%] | Potency
CC(C)(C)n1nnnc1C(c1ccc2ncccc2c1)N1CCSCC1 (configuration not stated) |  | 7.94 µM (active)
c1ccc2[nH]c(NCCN3CCOCC3)nc2c1 | -8.64 | 
Clc1ccccc1CSc1nnc(-c2ccco2)c(-c2ccco2)n1 |  | 15.8 µM (active)
Cc1ccc(Nc2nnc(SCC(=O)c3cc4ccccc4o3)s2)cc1C |  | 15.8 µM (active)
Cc1ccc(C(=O)c2c(NC(=O)c3ccccc3)sc(C)c2C)cc1 | -26.9 | 
CCn1cc(CCC(=O)NCc2ccc(F)cc2)c2ccccc21 | -13.6 | 
CC(C)Oc1c(Br)cc(Br)cc1/C=N/NC(N)=S |  | 0.158 µM (active)
COCCNC(=O)c1ccc2c(c1)N(Cc1cccc(Cl)c1)C(=O)c1ccccc1S2(=O)=O | 9.95 | 
Cc1ccc(N2CC(C(=O)Nc3ccc(N(C)C)cc3)CC2=O)cc1Cl (configuration not stated) | -3.38 | 
O=C(NNc1c2ccccc2nc2ccccc12)c1cc2ccccc2cc1O |  | 7.94 µM (active)
COc1ccc(S(=O)(=O)N2CCCC(C(=O)Nc3ccc(NC(=O)c4ccccn4)cc3)C2)cc1 (configuration not stated) | -11.4 | 
CCc1ccc(NC(=O)CSc2nc3c([nH]c4ccccc43)c(=O)n2-c2cccc(OC)c2)cc1 |  | 12.6 µM (active)
COc1ccccc1CNC(=O)CCn1c(=O)c2ccccc2n(CC(=O)Nc2ccc(Br)cc2F)c1=O | -7.67 | 
c1ccc2c(c1)-c1ccccc1C2N1CC2CCC(CC2)C1 | 1.3 | 
CCOC(=O)c1ccc(-c2ccc(/C=C(\C#N)C(=O)Nc3ccc(OCC)cc3)o2)cc1 | -8.32 | 
CCOc1ccc(NC(=O)Cn2c(C)ccc(C#N)c2=O)cc1 | -12.5 | 
O=C(Nc1c(C(=O)N2CCN(c3ccc(F)cc3)CC2)oc2ccccc12)c1ccco1 | -12.7 | 
COc1ccc(-c2nn3c(=O)cc(CN4CCN(C(=O)c5ccc(OC)c(OC)c5)CC4)nc3s2)cc1 | -11 | 
Cc1ccc(Cn2cc(CCC(=O)NCc3ccc(OC(C)C)cc3)c3ccccc32)cc1 | 6.72 | 
COc1ccc(C(=O)NNS(=O)(=O)c2ccc(C)cc2)cc1 | -9.3 | 
